Here are results for 38 molecules from PubChem BioAssay AID2158 (National Center for Advancing Translational Sciences (NCATS), 2009).

Inconclusive results are not listed. Values without a mark were called inactive. Calls of active or inactive are those of the source. Calls come from the whole dose curve; as a rule, active = well fitted inhibition curve with a large enough effect; inconclusive = small, poorly fitted or top-dose-only effect; inactive = no such curve, though single readings can be large or run the other way.
Potency is the fitted concentration of half-maximal effect.

This assay deals with Cruzipain (Trypanosoma cruzi) (UniProt P25779). Nature of the assay: Confirmation qHTS Assay for Inhibitors of Cruzain.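 For activity change, negative = inhibition: plate controls were uninhibited enzyme control for no effect and buffer wells lacking enzyme for full effect.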 Note: nearly all actives have a fitted effect of over 40% in size. As to conditions: purified cruzain, Z-FR-AMC fluorescence, 0.01% Triton. In short, it runs like this: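 Purified cruzain, 1.5 nM, pre-incubated 15 min at room temperature with compound in 100 mM sodium acetate pH 5.5, 5 mM DTT, 0.01% Triton X-100. Then 2 uM Z-FR-AMC added; AMC fluorescence (ex 360/em 450 nm) increase over 60 s gave reaction progress.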
Cruzipain (Trypanosoma cruzi), sequence (P25779 123-467 limits assumed): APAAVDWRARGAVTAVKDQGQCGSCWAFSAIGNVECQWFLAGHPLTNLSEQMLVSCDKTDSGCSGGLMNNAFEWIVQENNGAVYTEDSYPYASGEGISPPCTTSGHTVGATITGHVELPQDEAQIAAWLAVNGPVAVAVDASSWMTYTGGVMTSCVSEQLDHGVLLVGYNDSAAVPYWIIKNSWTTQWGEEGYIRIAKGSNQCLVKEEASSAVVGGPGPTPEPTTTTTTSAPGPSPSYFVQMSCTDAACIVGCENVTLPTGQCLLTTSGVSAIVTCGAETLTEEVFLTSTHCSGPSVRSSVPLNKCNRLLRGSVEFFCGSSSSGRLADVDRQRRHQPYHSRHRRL
For the molecule `Cc1ccc(NC(=O)c2ccc(-n3nncc3-c3ccccc3)cc2)cc1`, the activity change, negative = inhibition was 2.57%. For the molecule `N#Cc1c(N2CCOCC2)nc(-c2ccco2)c2c1CCCC2`, the Potency was 3.98 µM (active). On the same count and under the same terms, the figure for `N#Cc1nc(Nc2cc(Cl)cc(Cl)c2)nc(NC2CCCC2)n1` is 0.398 µM (active). Regarding `O=C(CNC(=O)c1ccc(-c2ccccc2)cc1)OC(C(=O)Nc1cc(C(F)(F)F)ccc1Cl)c1ccccc1` (stereo not drawn), the activity change, negative = inhibition was -19.3%.

On to `O=C(Nc1ccccc1)c1ccc2nc(-c3ccco3)c(-c3ccco3)nc2c1`, for which the Potency was 7.94 µM (active). For the molecule `COc1cccc(NC(=O)C(OC(=O)CNC(=O)c2ccccc2)c2ccccc2)c1` (stereo not drawn), the Potency was 12.6 µM (active). Same read-out and setting: the result for `N#Cc1nc(Nc2cc(F)cc(F)c2)nc(Nc2cc(F)cc(F)c2)n1` reads 0.0794 µM (active). Turning to `COc1ccc(-c2nnc(NC(=O)c3ccc(S(=O)(=O)N4CCCc5ccccc54)cc3)o2)cc1`, the activity change, negative = inhibition is -17.1%. `COc1nc(C#N)nc(N2CCCCC2)n1`: the Potency is 2.82 µM (active). In the case of `O=C(COC(=O)CNC(=O)c1ccccc1)Nc1ccccc1Cl`, the Potency is 11.2 µM (active). Regarding `N#Cc1nc(Nc2cccc(Br)c2)nc(NC2CCCC2)n1`, the Potency was 0.1 µM (active).

Consider `CCc1ccc(OCCCn2c(CCCNC(=O)C3CCCCC3)nc3ccccc32)cc1`, for which the activity change, negative = inhibition was -18.8%. Regarding `N#Cc1nc(Nc2cccc(F)c2)nc(NC2CCCC2)n1`, the Potency was 0.0794 µM (active). For the molecule `N#Cc1c(-c2ccccc2)cc(-c2ccco2)c(C#N)c1N`, the activity change, negative = inhibition was -11%. On the same count and under the same terms, the figure for `C[C@H](CCC(=O)O)[C@H]1CC[C@@H]2[C@@H]3[C@@H](O)C[C@H]4C[C@@H](O)CC[C@@]4(C)[C@H]3CC[C@@]21C` is 2.73%; for `N=c1c(C(=O)NCc2ccc(F)cc2)cc2c(=O)n3ccccc3nc2n1CC1CCCO1` (stereo not drawn) it is -76.7%; for `N#CN1CCC(NS(=O)(=O)c2cccc(C(F)(F)F)c2)CC1` it is 0.31%. Turning to `Cc1ccc(-c2c3c(=O)n(C)c(=O)n(C)c3cn2-n2cnnc2)cc1`, the Potency is 25.1 µM (active). Same read-out and setting: the figure for `N#Cc1nc(NCC(F)F)c2ncn(-c3cccc(Cl)c3)c2n1` is 0.0891 µM (active). With `COC(=O)CCC(C)C1CCC2C3C(O)C[C@@H]4CC(O)CC[C@@]4(C)C3CC(O)[C@]12C` (stereo partly drawn), the activity change, negative = inhibition is -0.647%. In the case of `C=Cc1nc(Nc2cc(F)cc(F)c2)nc(NC2CCCC2)n1`, the activity change, negative = inhibition is -5.68%.

Consider `COc1cc(NC(=O)C(OC(=O)CNC(=O)c2ccccc2)c2ccccc2)c(OC)cc1Cl` (stereo not drawn), for which the Potency was 11.2 µM (active). On to `N#CN1CCC(NS(=O)(=O)c2ccc(C(F)(F)F)cc2)CC1`, for which the activity change, negative = inhibition was -6.95%. Consider `COc1ccccc1OCCn1c(CCNC(=O)C2CCCCC2)nc2ccccc21`, for which the Potency is 1.41 µM (active). Same read-out and setting: the result for `N#Cc1nc(Nc2cc(F)cc(F)c2)c2ncn(C3CCCC3)c2n1` reads 0.0224 µM (active); that for `COc1cccc2c1[C@@H]1CN(CCCCn3c(=O)[nH]c4c(sc5ncc(-c6ccccc6)nc54)c3=O)C[C@@H]1CO2`, 15.8 µM (active); that for `O=C(CNC(=O)c1ccccc1)OC(C(=O)Nc1cc([N+](=O)[O-])ccc1F)c1ccccc1` (stereo not drawn), 12.6 µM (active). For the molecule `CCOc1ccc(CN2C(=O)c3ccccc3Sc3ccc(C(=O)NCc4ccc5c(c4)OCO5)cc32)cc1`, the activity change, negative = inhibition is 6.89%. Consider `COC(=O)Sc1nc(N2CCOCC2)c2c(c1C#N)CC(C)(C)OC2`, for which the Potency is 14.1 µM (active). Still for that read-out and setting: the figure for `O=C(/C=C/c1ccc2c(c1)OCO2)Nc1ccc(-n2nncc2-c2ccccc2)cc1` is 2.51 µM (active); for `O=C(NCCO)c1ccc2nc(-c3ccco3)c(-c3ccco3)nc2c1` it is 14.1 µM (active).

For `O=c1cc(-c2ccccc2F)nc(-c2ccccc2F)o1`, the activity change, negative = inhibition is -25.6%.

With `O=C(Cc1nnc(-c2cc3ccccc3[nH]2)o1)Nc1cc(C(F)(F)F)ccc1Cl`, the activity change, negative = inhibition was -3.28%. On to `CCCCC(OC(=O)CNC(=O)c1ccccc1)C(=O)Nc1cc(C(F)(F)F)ccc1Cl` (stereo not drawn), for which the Potency is 8.91 µM (active). On the same count and under the same terms, the result for `CCC(C(=O)NC1CCCCC1)n1c(SCc2ccccc2F)nc2ccncc21` (stereo not drawn) reads 4.47 µM (active); that for `CCNc1nc(C#N)nc2c1ncn2-c1cccc(Cl)c1`, 0.0631 µM (active).

As for `O=C(N[C@@H](Cc1ccccc1)C(=O)CCl)OCc1ccccc1`, the Potency is 0.447 µM (active). `N#Cc1nc(Nc2ccc(C(F)(F)F)cc2)nc(NC2CCCC2)n1`: the activity change, negative = inhibition is 2.22%.
